Laboratory results published in PubChem BioAssay AID1159580 (chemical genetic matrix, 2015).
Where “and” joins values, the source holds several entries; their conditions need not be identical. Equal values may be shown once. About 2,000 (36%) of roughly 5,500 compounds were called active. Another 18% or so got no clear call; they are omitted. Rule as the data show it: active = normalized growth mostly below about 0.91 (no sharp cut-off); inconclusive = no clear call, values can overlap the other calls; inactive = mostly above about 0.92. This is one part of the list.

Assay: chemical genetic growth profiling, strain panel (AID 1159580);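 also: tested at 20 µM; growth read once vehicle control cultures reached saturation at 30 °C; 1 = growth at the plate median or of vehicle wells; lower values mean less growth of the strain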
Details: growth OD

Measured: normalized growth

CC12CC3CC(C)(C1)CC(N)(C3)C2
inactive: S. cerevisiae deletion strains, locus YJR075W, strain HOC1, active compounds read low 1.01 | S. cerevisiae deletion strains, locus YKL009W, strain mrt4, active compounds read low 1.03 | S. cerevisiae deletion strains, locus YKL068W, active compounds read low 0.999 | S. cerevisiae deletion strains, locus YKL085W, strain MDH1 (second series), active compounds read low 0.996 | S. cerevisiae deletion strains, locus YKL085W, strain MDH1, active compounds read low 0.996 | S. cerevisiae deletion strains, locus YKL160W, strain elf1, active compounds read low 1 | S. cerevisiae deletion strains, locus YKL190W, strain CNB1, active compounds read low 0.999 | S. cerevisiae deletion strains, locus YKR001C, strain vps1, active compounds read low 1.02 | S. cerevisiae deletion strains, locus YKR026C, strain gcn3, active compounds read low 0.982 | S. cerevisiae deletion strains, locus YKR091W, strain srl3, active compounds read low 0.99 | S. cerevisiae deletion strains, locus YLL001W, strain dnm1, active compounds read low 0.972 | S. cerevisiae deletion strains, locus YLL026W, active compounds read low 0.995 | S. cerevisiae deletion strains, locus YLL041C, strain sdh2, active compounds read low 0.997 | S. cerevisiae deletion strains, locus YLR027C, strain aat2, active compounds read low 0.991 | S. cerevisiae deletion strains, locus YLR039C, strain RIC1, active compounds read low 1.04 | S. cerevisiae deletion strains, locus YLR058C, strain SHM2, active compounds read low 0.999 | S. cerevisiae deletion strains, locus YLR102C, strain apc9, active compounds read low 0.996 | S. cerevisiae deletion strains, locus YLR113W, strain HOG1, active compounds read low 0.996 | S. cerevisiae deletion strains, locus YLR221C, strain rsa3, active compounds read low 1 | S. cerevisiae deletion strains, locus YLR258W, strain gsy2, active compounds read low 1 | S. cerevisiae deletion strains, locus YLR262C, strain YPT6 (second series), active compounds read low 1 | S. cerevisiae deletion strains, locus YLR262C, strain YPT6, active compounds read low 0.979 | S. cerevisiae deletion strains, locus YLR268W, strain sec22, active compounds read low 1.07 | S. cerevisiae deletion strains, locus YLR320W, strain mms22, active compounds read low 1 | S. cerevisiae deletion strains, locus YLR330W, strain CHS5, active compounds read low 1 | S. cerevisiae deletion strains, locus YLR342W, strain FKS1 (second series), active compounds read low 1.01 | S. cerevisiae deletion strains, locus YLR342W, strain FKS1, active compounds read low 0.985 | S. cerevisiae deletion strains, locus YLR357W, strain rsc2, active compounds read low 0.969 | S. cerevisiae deletion strains, locus YLR370C, strain arc18, active compounds read low 0.995 | S. cerevisiae deletion strains, locus YLR371W, strain rom2, active compounds read low 1.01 | S. cerevisiae deletion strains, locus YLR384C, strain iki3, active compounds read low 0.99 | S. cerevisiae deletion strains, locus YLR418C, strain cdc73, active compounds read low 1.01 | S. cerevisiae deletion strains, locus YML016C, strain PPZ1, active compounds read low 0.998 | S. cerevisiae deletion strains, locus YML032C, strain rad52, active compounds read low 1.02 | S. cerevisiae deletion strains, locus YML120C, strain ndi1, active compounds read low 1 | S. cerevisiae deletion strains, locus YML124C, strain tub3, active compounds read low 1.01 | S. cerevisiae deletion strains, locus YMR058W, strain fet3, active compounds read low 0.993 | S. cerevisiae deletion strains, locus YMR078C, strain ctf18, active compounds read low 1 | S. cerevisiae deletion strains, locus YMR125W, strain sto1, active compounds read low 0.975 | S. cerevisiae deletion strains, locus YMR129W, active compounds read low 0.979 | S. cerevisiae deletion strains, locus YMR205C, strain PFK2, active compounds read low 0.993 | S. cerevisiae deletion strains, locus YMR223W, strain ubp8, active compounds read low 0.986 | S. cerevisiae deletion strains, locus YMR231W, strain pep5, active compounds read low 0.982 | S. cerevisiae deletion strains, locus YMR263W, strain SAP30, active compounds read low 1.01 | S. cerevisiae deletion strains, locus YMR307W, strain GAS1, active compounds read low 0.964 and 0.971 | S. cerevisiae deletion strains, locus YNL067W, strain RPL9B, active compounds read low 1.02 | S. cerevisiae deletion strains, locus YNL071W, strain lat1, active compounds read low 0.986 | S. cerevisiae deletion strains, locus YNL128W, strain TEP1, active compounds read low 1.01 | S. cerevisiae deletion strains, locus YNL153C, strain GIM3, active compounds read low 1.01 | S. cerevisiae deletion strains, locus YNL175C, strain NOP13, active compounds read low 0.994 | S. cerevisiae deletion strains, locus YNL183C, strain NPR1, active compounds read low 0.935 | S. cerevisiae deletion strains, locus YNL197C, strain WHI3, active compounds read low 1 | S. cerevisiae deletion strains, locus YNL209W, strain ssb2, active compounds read low 0.992 | S. cerevisiae deletion strains, locus YNL224C, strain SQS1, active compounds read low 1 | S. cerevisiae deletion strains, locus YNL233W, strain BNI4, active compounds read low 1.01 | S. cerevisiae deletion strains, locus YNL248C, strain rpa49, active compounds read low 0.961 | S. cerevisiae deletion strains, locus YNL250W, strain rad50, active compounds read low 1.01 | S. cerevisiae deletion strains, locus YNL271C, strain bni1, active compounds read low 1.01 | S. cerevisiae deletion strains, locus YNL298W, strain CLA4, active compounds read low 1 | S. cerevisiae deletion strains, locus YNL307C, strain MCK1, active compounds read low 1.01 | S. cerevisiae deletion strains, locus YNL322C, strain KRE1 (second series), active compounds read low 0.993 | S. cerevisiae deletion strains, locus YNL322C, strain KRE1, active compounds read low 0.998 and 0.989 | S. cerevisiae deletion strains, locus YNR049C, strain mso1, active compounds read low 0.986 | S. cerevisiae deletion strains, locus YNR052C, strain pop2, active compounds read low 1.01 | S. cerevisiae deletion strains, locus YOL006C, strain TOP1, active compounds read low 1.05 | S. cerevisiae deletion strains, locus YOL012C, strain htz1 1.4 | S. cerevisiae deletion strains, locus YOL147C, strain pex11, active compounds read low 1 | S. cerevisiae deletion strains, locus YOR001W, strain rrp6, active compounds read low 0.985 | S. cerevisiae deletion strains, locus YOR061W, strain CKA2, active compounds read low 1 | S. cerevisiae deletion strains, locus YOR069W, strain VPS5, active compounds read low 1.01 | S. cerevisiae deletion strains, locus YOR070C, strain gyp1, active compounds read low 0.991 | S. cerevisiae deletion strains, locus YOR080W, strain dia2, active compounds read low 0.986 | S. cerevisiae deletion strains, locus YOR083W, strain WHI5 (second series), active compounds read low 1.03 | S. cerevisiae deletion strains, locus YOR083W, strain WHI5, active compounds read low 0.977 | S. cerevisiae deletion strains, locus YOR106W, strain vam3, active compounds read low 0.993 | S. cerevisiae deletion strains, locus YOR136W, strain idh2, active compounds read low 1.01 | S. cerevisiae deletion strains, locus YOR144C, strain elg1, active compounds read low 1.01 | S. cerevisiae deletion strains, locus YOR184W, strain ser1, active compounds read low 1.01 | S. cerevisiae deletion strains, locus YOR231W, strain MKK1, active compounds read low 0.995 | S. cerevisiae deletion strains, locus YOR265W, strain rbl2, active compounds read low 0.989 | S. cerevisiae deletion strains, locus YOR270C, strain vph1, active compounds read low 0.921 | S. cerevisiae deletion strains, locus YOR290C, strain snf2, active compounds read low 0.997 | S. cerevisiae deletion strains, locus YOR316C, strain cot1, active compounds read low 1 | S. cerevisiae deletion strains, locus YPL051W, strain arl3, active compounds read low 0.986 | S. cerevisiae deletion strains, locus YPL055C, strain LGE1, active compounds read low 1 | S. cerevisiae deletion strains, locus YPL078C, strain atp4, active compounds read low 0.986 | S. cerevisiae deletion strains, locus YPL106C, strain sse1, active compounds read low 1.01 | S. cerevisiae deletion strains, locus YPL240C, strain hsp82, active compounds read low 0.998 | S. cerevisiae deletion strains, locus YPL241C, strain CIN2, active compounds read low 1 | S. cerevisiae deletion strains, locus YPL256C, strain CLN2, active compounds read low 0.971 | S. cerevisiae deletion strains, locus YPR119W, strain clb2, active compounds read low 1 | S. cerevisiae deletion strains, locus YPR141C, strain kar3, active compounds read low 1.01 | S. cerevisiae deletion strains, locus YPR163C, strain tif3, active compounds read low 1.01 | S. cerevisiae deletion strains, locus YPR167C, strain met16, active compounds read low 1 | S. cerevisiae deletion strains, strain wtn01, active compounds read low 1.02 | S. cerevisiae strains, strain wild type, active compounds read low 1.01
